Several values for one entry are separate records, joined by “and”; a condition that tells them apart may be missing. Equal entries are not always repeated. Out of some 5,500 compounds screened, about 2,000 (36%) were called active. Another 18% or so got no clear call; they are omitted. Cut-off read from the data, not from the text of the source: active = normalized growth mostly below about 0.91 (no sharp cut-off); inconclusive = no clear call, values can overlap the other calls; inactive = mostly above about 0.92. The list shows a part of the results.
Assay: chemical genetic growth profiling, strain panel (AID 1159580);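 note: tested at 20 µM; growth read once vehicle control cultures reached saturation at 30 °C; 1 = growth at the plate median or of vehicle wells; lower values mean less growth of the strain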
Conditions: S. cerevisiae deletion strains, growth OD

Measured: normalized growth

CC[C@@]1(C2O[C@@H](C3O[C@@](O)(CC)[C@H](C)C[C@@H]3C)C[C@@H]2C)CC[C@H]([C@]2(C)CCC3(C[C@H](O)[C@@H](C)[C@@H]([C@H](C)[C@@H](OC)[C@H](C)C(=O)O)O3)O2)O1 (stereo not given in full)
inactive: locus YAL013W, strain DEP1, stronger effect = lower value 0.998 | locus YAL021C, strain ccr4, stronger effect = lower value 0.924 | locus YAL030W, strain snc1, stronger effect = lower value 1.03 | locus YBL061C, strain skt5, stronger effect = lower value 1.04 | locus YBR009C, strain hhf1, stronger effect = lower value 1.02 | locus YBR021W, strain FUR4, stronger effect = lower value 1.05 | locus YBR023C, strain chs3, stronger effect = lower value 1.03 | locus YBR171W, strain sec66, stronger effect = lower value 0.974 | locus YBR229C, strain ROT2, stronger effect = lower value 1.03 | locus YBR231C, strain swc5, stronger effect = lower value 1.06 | locus YBR279W, strain paf1, stronger effect = lower value 1.03 | locus YCL011C, strain gbp2, stronger effect = lower value 0.991 | locus YCL016C, strain dcc1, stronger effect = lower value 1.02 | locus YCL029C, strain bik1, stronger effect = lower value 0.982 | locus YCL069W, strain vba3, stronger effect = lower value 0.998 | locus YCR088W, strain abp1, stronger effect = lower value 0.966 | locus YDL005C, strain med2, stronger effect = lower value 1.06 | locus YDL035C, strain GPR1, stronger effect = lower value 1.04 | locus YDL040C, strain nat1, stronger effect = lower value 1.03 | locus YDL074C, strain BRE1, stronger effect = lower value 0.994 | locus YDL101C, strain DUN1, stronger effect = lower value 0.99 | locus YDL134C, strain PPH21, stronger effect = lower value 1.05 | locus YDL185W, strain tfp1, stronger effect = lower value 0.96 | locus YDL192W, strain arf1, stronger effect = lower value 0.999 | locus YDR001C, strain nth1, stronger effect = lower value 0.972 | locus YDR069C, strain doa4, stronger effect = lower value 1.03 | locus YDR101C, strain arx1, stronger effect = lower value 1.01 | locus YDR159W, strain sac3, stronger effect = lower value 1.02 | locus YDR162C, strain NBP2, stronger effect = lower value 1.01 | locus YDR195W, strain ref2 1.04 | locus YDR297W, strain sur2, stronger effect = lower value 1.04 | locus YDR318W, strain mcm21, stronger effect = lower value 0.98 | locus YDR334W, strain swr1, stronger effect = lower value 0.987 | locus YDR335W, strain msn5, stronger effect = lower value 1.02 | locus YDR388W, stronger effect = lower value 1.01 | locus YDR392W, strain spt3, stronger effect = lower value 1.08 | locus YDR502C, strain sam2, stronger effect = lower value 0.983 | locus YEL003W, strain gim4, stronger effect = lower value 1 | locus YEL037C, strain rad23, stronger effect = lower value 1.01 | locus YEL061C, strain CIN8 (second series), stronger effect = lower value 1.01 | locus YEL061C, strain CIN8, stronger effect = lower value 0.99 | locus YER015W, strain faa2, stronger effect = lower value 1.01 | locus YER016W, strain bim1, stronger effect = lower value 1.01 | locus YER110C, stronger effect = lower value 1.01 | locus YER111C, strain swi4, stronger effect = lower value 1.04 | locus YER155C, strain BEM2 (second series), stronger effect = lower value 1.08 | locus YER155C, strain BEM2, stronger effect = lower value 0.999 | locus YER167W, strain BCK2, stronger effect = lower value 0.992 | locus YFR010W, strain ubp6, stronger effect = lower value 1.02 | locus YGL078C, strain dbp3, stronger effect = lower value 0.994 | locus YGL086W, strain mad1, stronger effect = lower value 1 | locus YGL167C, strain pmr1, stronger effect = lower value 1.05 | locus YGL173C, strain kem1, stronger effect = lower value 1.04 | locus YGL227W, strain vid30, stronger effect = lower value 1 | locus YGL240W, strain doc1, stronger effect = lower value 1.04 | locus YGL248W, strain PDE1, stronger effect = lower value 0.991 | locus YGL253W, strain hxk2, stronger effect = lower value 0.983 | locus YGR078C, strain PAC10, stronger effect = lower value 0.994 | locus YGR135W, strain pre9, stronger effect = lower value 0.971 | locus YGR252W, strain gcn5, stronger effect = lower value 0.976 | locus YHR013C, strain ard1, stronger effect = lower value 1.03 | locus YHR027C, strain rpn1, stronger effect = lower value 1.05 | locus YHR030C, strain SLT2, stronger effect = lower value 1.01 and 0.966 | locus YHR079C, strain IRE1 (second series), stronger effect = lower value 0.991 | locus YHR079C, strain IRE1, stronger effect = lower value 0.956 | locus YHR094C, strain hxt1, stronger effect = lower value 1.02 | locus YHR129C, strain ARP1, stronger effect = lower value 1 | locus YHR142W, strain chs7, stronger effect = lower value 0.966 | locus YHR200W, strain rpn10, stronger effect = lower value 0.986 | locus YIL066C, strain RNR3, stronger effect = lower value 1 | locus YIL073C, strain SPO22, stronger effect = lower value 0.915 | locus YIL125W, strain kgd1, stronger effect = lower value 0.993 | locus YIR030C, strain dcg1, stronger effect = lower value 1 | locus YJL092W, strain hpr5, stronger effect = lower value 0.973 | locus YJL095W, strain BCK1 (second series), stronger effect = lower value 1.04 | locus YJL095W, strain BCK1, stronger effect = lower value 0.972 and 0.975 | locus YJL115W, strain asf1, stronger effect = lower value 1.02 | locus YJL134W, strain LCB3, stronger effect = lower value 1.01 | locus YJL154C, strain vps35, stronger effect = lower value 0.963 | locus YJL164C, strain tpk1, stronger effect = lower value 0.993 | locus YJL166W, strain qcr8, stronger effect = lower value 1.04 | locus YJL168C, strain set2, stronger effect = lower value 1.03 | locus YJL187C, strain SWE1 (second series), stronger effect = lower value 0.98 | locus YJR043C, strain POL32, stronger effect = lower value 1.05 | locus YJR066W, strain TOR1, stronger effect = lower value 0.941 | locus YKL009W, strain mrt4, stronger effect = lower value 1 | locus YKL068W, stronger effect = lower value 0.998 | locus YKL085W, strain MDH1 (second series), stronger effect = lower value 0.942 | locus YKL085W, strain MDH1, stronger effect = lower value 0.942 | locus YKL160W, strain elf1, stronger effect = lower value 1.01 | locus YKL190W, strain CNB1, stronger effect = lower value 0.981 | locus YKR001C, strain vps1, stronger effect = lower value 1.03 | locus YKR026C, strain gcn3, stronger effect = lower value 0.979 | locus YKR091W, strain srl3, stronger effect = lower value 0.999 | locus YLL001W, strain dnm1, stronger effect = lower value 1.02 | locus YLL026W, stronger effect = lower value 1 | locus YLL041C, strain sdh2, stronger effect = lower value 1.01 | locus YLR027C, strain aat2, stronger effect = lower value 0.995 | locus YLR039C, strain RIC1, stronger effect = lower value 1.32 | locus YLR058C, strain SHM2, stronger effect = lower value 0.989 | locus YLR102C, strain apc9, stronger effect = lower value 1.02 | locus YLR113W, strain HOG1, stronger effect = lower value 0.947 | locus YLR221C, strain rsa3, stronger effect = lower value 0.988 | locus YLR258W, strain gsy2, stronger effect = lower value 1.03 | locus YLR262C, strain YPT6, stronger effect = lower value 1.07 | locus YLR268W, strain sec22, stronger effect = lower value 0.987 | locus YLR320W, strain mms22, stronger effect = lower value 1.02 | locus YLR330W, strain CHS5, stronger effect = lower value 0.994 | locus YLR342W, strain FKS1 (second series), stronger effect = lower value 1.05 | locus YLR342W, strain FKS1, stronger effect = lower value 1.01 | locus YLR357W, strain rsc2, stronger effect = lower value 1.01 | locus YLR370C, strain arc18, stronger effect = lower value 0.979 | locus YLR371W, strain rom2, stronger effect = lower value 1.01 | locus YLR384C, strain iki3, stronger effect = lower value 1.05 | locus YLR418C, strain cdc73, stronger effect = lower value 0.993 | locus YML016C, strain PPZ1, stronger effect = lower value 0.996 | locus YML032C, strain rad52, stronger effect = lower value 1.01 | locus YML120C, strain ndi1, stronger effect = lower value 1.01 | locus YML124C, strain tub3, stronger effect = lower value 1.01 | locus YMR058W, strain fet3, stronger effect = lower value 1.01 | locus YMR078C, strain ctf18, stronger effect = lower value 1.02 | locus YMR125W, strain sto1, stronger effect = lower value 0.982 | locus YMR129W, stronger effect = lower value 0.999 | locus YMR205C, strain PFK2, stronger effect = lower value 1.01 | locus YMR223W, strain ubp8, stronger effect = lower value 0.983 | locus YMR263W, strain SAP30, stronger effect = lower value 0.967 | locus YMR307W, strain GAS1, stronger effect = lower value 1.23 | locus YNL067W, strain RPL9B, stronger effect = lower value 0.959 | locus YNL071W, strain lat1, stronger effect = lower value 1.01 | locus YNL128W, strain TEP1, stronger effect = lower value 0.956 | locus YNL153C, strain GIM3, stronger effect = lower value 0.997 | locus YNL183C, strain NPR1, stronger effect = lower value 0.941 | locus YNL209W, strain ssb2, stronger effect = lower value 1.05 | locus YNL233W, strain BNI4, stronger effect = lower value 1 | locus YNL248C, strain rpa49, stronger effect = lower value 1.03 | locus YNL250W, strain rad50, stronger effect = lower value 0.998 | locus YNL271C, strain bni1, stronger effect = lower value 1.01 | locus YNL298W, strain CLA4, stronger effect = lower value 0.993 | locus YNL307C, strain MCK1, stronger effect = lower value 1.05 | locus YNL322C, strain KRE1 (second series), stronger effect = lower value 0.962 | locus YNL322C, strain KRE1, stronger effect = lower value 0.99 | locus YNR049C, strain mso1, stronger effect = lower value 0.985 | locus YNR052C, strain pop2, stronger effect = lower value 0.988 | locus YOL012C, strain htz1 1.01 | locus YOL147C, strain pex11, stronger effect = lower value 1.01 | locus YOR001W, strain rrp6, stronger effect = lower value 1.02 | locus YOR061W, strain CKA2, stronger effect = lower value 1 | locus YOR069W, strain VPS5, stronger effect = lower value 1 | locus YOR070C, strain gyp1, stronger effect = lower value 1.03 | locus YOR080W, strain dia2, stronger effect = lower value 1.03 | locus YOR083W, strain WHI5, stronger effect = lower value 1.01 | locus YOR136W, strain idh2, stronger effect = lower value 0.99 | locus YOR144C, strain elg1, stronger effect = lower value 1.01 | locus YOR184W, strain ser1, stronger effect = lower value 0.977 | locus YOR231W, strain MKK1, stronger effect = lower value 0.974 | locus YOR265W, strain rbl2, stronger effect = lower value 1.04 | locus YOR290C, strain snf2, stronger effect = lower value 0.978 | locus YOR316C, strain cot1, stronger effect = lower value 1.01 | locus YPL051W, strain arl3, stronger effect = lower value 1.01 | locus YPL055C, strain LGE1, stronger effect = lower value 1.01 | locus YPL078C, strain atp4, stronger effect = lower value 1.05 | locus YPL106C, strain sse1, stronger effect = lower value 1.08 | locus YPL240C, strain hsp82, stronger effect = lower value 1.04 | locus YPL241C, strain CIN2, stronger effect = lower value 1.01 | locus YPL256C, strain CLN2, stronger effect = lower value 0.993 | locus YPR119W, strain clb2, stronger effect = lower value 1.02 | locus YPR141C, strain kar3, stronger effect = lower value 0.993 | locus YPR163C, strain tif3, stronger effect = lower value 1.05 | locus YPR167C, strain met16, stronger effect = lower value 0.991 | strain wtn01, stronger effect = lower value 0.99
